{
  "source": "paper PMC5540273",
  "about": "(PLoS ONE, 2017);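 note: KINOMEscan kinase panel screen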",
  "data": [
    {"test_system": "T1, JNK2", "T1 construct": "gene MAPK9", "conditions": "concentration: 1 μM, replicates: in singlicate; n = 1", "units": {"%Inh": "%"}, "values": [
      {"smiles": "COc1ccc(Nc2nccc(N3CCC(NC(=O)Nc4cccc(OC)c4)C3)n2)cc1", "note": "(stereo not shown) [GSK1379742]", "%Inh": 13},
      {"smiles": "Cc1ccc(C)c(NC(=O)NC2CCN(c3ccnc(Nc4ccc(F)cc4)n3)C2)c1", "note": "(stereo not shown) [GSK1379720]", "%Inh": 10},
      {"smiles": "c1ccc(-c2n[nH]cc2Nc2ccnc3ccccc23)nc1", "note": "[GW694077]", "%Inh": 60},
      {"smiles": "COc1cc(Nc2nccc(N3CCC(NC(=O)Nc4cccc(C(C)=O)c4)C3)n2)cc(OC)c1OC", "note": "(stereo not shown) [GSK1379753]", "%Inh": 29},
      {"smiles": "O=C(Nc1cccc(-c2nn3ncccc3c2-c2ccnc(Nc3ccccc3)n2)c1)c1c(F)cccc1F", "note": "[GSK198271]", "%Inh": 56},
      {"smiles": "c1ccc(-c2cnc3nccnn23)cc1", "note": "[AH20685]", "%Inh": 20},
      {"smiles": "Cl.c1ccc(-c2ccc3c(Nc4ccc5[nH]ncc5c4)ccnc3c2)nc1", "note": "[GW440137]", "%Inh": 27},
      {"smiles": "Fc1ccc(-c2ncn(C3CCNCC3)c2-c2ccnc(Oc3ccc(-c4ccccc4)cc3)n2)cc1", "note": "[SB-245391]", "%Inh": 66},
      {"smiles": "Clc1ccc(-c2nn3ncccc3c2-c2ccnc(Nc3ccc4c(c3)OCCO4)n2)cc1", "note": "[GW829116]", "%Inh": 99.9},
      {"smiles": "Cc1ccc(F)c(C(=O)Nc2cccc(-c3nn4ccccc4c3-c3ccnc(Nc4cccc(F)c4)n3)c2)c1F", "note": "[GSK361061]", "%Inh": 38},
      {"smiles": "CNC(=O)c1ccccc1Nc1nc(Nc2ccc(N3CCOCC3)cc2)ncc1Cl.Cl", "note": "[GSK1576028]", "%Inh": 100},
      {"smiles": "Cc1cccc(Nc2nc(N[C@H]3CCNC3)ncc2C(N)=O)c1.Cl", "note": "[GSK2197149]", "%Inh": 29},
      {"smiles": "CCn1c(-c2nonc2N)nc2c(C#CC(C)(C)O)nc(OC[C@H](N)c3ccccc3)cc21", "note": "[GSK943949]", "%Inh": 0},
      {"smiles": "COc1cc(Nc2ncc3c(C)nc(-c4cc5ccccc5[nH]4)n3n2)cc(OC)c1OC", "note": "[GW869516]", "%Inh": 0},
      {"smiles": "Cl.NC(=O)c1cccc(Nc2nccc(Nc3ccc(Oc4c(Cl)cccc4Cl)c(Cl)c3)n2)c1", "note": "[GW659009]", "%Inh": 5},
      {"smiles": "Cl.c1ccc(-c2ccc3c(Nc4ccc5[nH]ccc5c4)ccnc3c2)nc1", "note": "[GW440138]", "%Inh": 7},
      {"smiles": "CN1CCN(CCCNc2nccc(-c3c(-c4ccc(F)cc4)nn4cc(C(F)(F)F)ccc34)n2)CC1", "note": "[GW621581]", "%Inh": 91.7},
      {"smiles": "O=C(Nc1n[nH]c2cc(-c3ccoc3)ccc12)C1CC1", "note": "[SB-738481]", "%Inh": 0},
      {"smiles": "COc1cccc(C2=C(Nc3ccc(Cl)c(C(=O)O)c3)C(=O)NC2=O)c1", "note": "[SB-390769]", "%Inh": 64},
      {"smiles": "COc1cccc(-c2ccc3c(NC(=O)C4CC4)n[nH]c3n2)c1", "note": "[SB-710903]", "%Inh": 14},
      {"smiles": "COc1cccc(NC(=O)NC2CCN(c3ccnc(Nc4cc(OC)c(OC)c(OC)c4)n3)C2)c1", "note": "(stereo not shown) [GSK1379763]", "%Inh": 27},
      {"smiles": "CN(C)S(=O)(=O)c1cc(-c2ccc3nccc(-c4cccc(S(N)(=O)=O)c4)c3c2)cnc1N", "note": "[GSK1669921]", "%Inh": 0},
      {"smiles": "Cn1cc(-c2ccc3c(c2)CCN3C(=O)Cc2cccc(F)c2)c2c(N)ncnc21", "note": "[GSK2603358]", "%Inh": 19},
      {"smiles": "COc1ccc(CNC(=O)NC2CCN(c3ccnc(Nc4ccc(F)cc4)n3)CC2)cc1", "note": "[GSK1379788]", "%Inh": 5},
      {"smiles": "O=C(Nc1cccc(-c2nn3ccccc3c2-c2ccnc(Nc3cccc(F)c3)n2)c1)c1c(F)ccc(F)c1Cl", "note": "[GSK357952]", "%Inh": 23},
      {"smiles": "Cl.Cl.NCC(NCc1ccc(-c2ccnc3[nH]ccc23)s1)c1ccccc1", "note": "(stereo not shown) [GSK1321565]", "%Inh": 14},
      {"smiles": "CCc1ccc(-c2ccc3c(c2)-c2c(cnn2C)S(=O)(=O)N3C)cc1", "%Inh": 0},
      {"smiles": "O=C(O)C(F)(F)F.O=C(O)C(F)(F)F.O=c1[nH]ccc2nc(N[C@@H]3CCCNC3)nc(Nc3ccc(S(=O)(=O)N4CCOCC4)cc3)c12", "note": "[GSK2177277]", "%Inh": 93.4},
      {"smiles": "Cc1occc1-c1ncc(OC[C@@H](N)Cc2c[nH]c3ccccc23)cc1-c1ccc2[nH]nc(C)c2c1.O=C(O)C(F)(F)F", "note": "[GSK682037]", "%Inh": 55},
      {"smiles": "COCCOCCOc1cc2ncc3c4ccc(C#N)cc4[nH]c3c2cc1OC", "%Inh": 0},
      {"smiles": "CN(C)Cc1ccc(-c2ccc3c(Nc4ccc(Oc5ccccn5)cc4)ccnc3c2)o1", "note": "[GW567148]", "%Inh": 4},
      {"smiles": "Cc1ccc(C(=O)N2CC[C@@H](O)C2)cc1-n1c(C)cc(OCc2ccc(F)cc2F)c(Br)c1=O", "%Inh": 0},
      {"smiles": "Cn1cc(-c2[nH]c3cc(NC(=O)[C@H](N)C4CCCCC4)cc4c3c2C=NNC4=O)cn1", "%Inh": 0},
      {"smiles": "COc1cc(Nc2nccc(-c3c(-c4cccc(NC(=O)c5c(F)cccc5F)c4)nn4ncccc34)n2)cc(OC)c1OC", "note": "[GSK327238]", "%Inh": 71},
      {"smiles": "CC(=O)Nc1nc2cnc(Nc3cc(NC(=O)c4cccc(C5(C#N)CC5)c4Cl)ccc3C)nc2s1", "%Inh": 0},
      {"smiles": "Cc1ccc(C(=O)Nc2ccc(Nc3ccnc4cc(-c5nccs5)ccc34)cc2O)cc1.Cl", "note": "[GW494702]", "%Inh": 3},
      {"smiles": "Nc1ncc(-c2cccnc2)c2scc(-c3ccc4c(c3)CCN4C(=O)Cc3ccccc3)c12", "note": "[GSK683281]", "%Inh": 37}
    ]}
  ]
}
